# From PubChem BioAssay (NCATS)
# Values joined by “and” are separate entries in the source; they are usually repeats but may differ in a detail not shown here. Equal entries are not always repeated. Results filed as inconclusive are left out. A number with no mark means an inactive call. Active and inactive are the calls of the source. Calls come from the whole dose curve; as a rule, active = well fitted inhibition curve with a large enough effect; inconclusive = small, poorly fitted or top-dose-only effect; inactive = no such curve, though single readings can be large or run the other way.
# Assay: qHTS for Inhibitors of the Aldehyde Dehydrogenase Family (ALDH1A2, ALDH1A3, ALDH2, ALDH3A1) (AID 2061307); note: nearly all actives have a fitted effect of over 50% in size; for Potency: test system not described further here
# Conditions: ALDH inhibition qHTS; series mostly up to 50.3 µM; activity change, negative = inhibition: at the top concentration
# % is set by controls: 0 for no effect and ±100 for the full control effect; potency is the fitted concentration of half-maximal effect.
Compound,Potency,"activity change, negative = inhibition"
COc1cccc2cc(-c3nc(C4CCC(C(=O)O)CC4)n4ncnc(N)c34)[nH]c12 (centres undefined),3.57 µM (active),
Cc1cc2ncc(C(=O)NCC(C)(C)NCC(=O)N3CCC[C@H]3C#N)cn2n1,,4.78%
CC(=O)Nc1sc2c(c1-c1nc3ccccc3s1)CNC2,7.12 µM (active),
CC1(C)CC(=O)c2c(C(F)(F)F)nn(-c3ccc(C(N)=O)c(NC4CCC(OC(=O)CN)CC4)c3)c2C1 (centres undefined),,51.5%
COCCN(C(=O)c1cc(OC)c(OC)c(OC)c1)c1nc(-c2ccccc2)cs1,,1.65%
Cc1nnc(-c2sc(NC(=O)[C@H](C(C)C)n3c(=O)[nH]c4ccccc4c3=O)nc2C)o1,,-7.01%
O=C(C1CCCCC1)N(CCN1CCN(c2ccccc2O)CC1)c1ccccn1,,-4.33%
Cc1csc2c(N[C@@H](C)CN3CCN(S(=O)(=O)c4ccc(Cl)c(Cl)c4)CC3)ncnc12,708 nM (active) and 224 nM (active),
O=C(O)c1cnn(-c2nc3cc(OC(F)(F)F)c(Cl)cc3[nH]2)c1,13.5 µM (active),
CCOC(=O)c1cccc(CNc2ccc(N(C)C(=O)Nc3ccccc3)cc2)c1,,-18.8%
Cc1ncc(-c2ccnc(Nc3ccc(S(C)(=O)=O)cc3)n2)n1C(C)C,11.3 µM (active),
COc1ccc(CCO[C@@H]2CCCC[C@H]2N2CC[C@@H](O)C2)cc1OC,,-5.18%
C[C@@H]1CN(Cc2ncccn2)C[C@H]1c1nc2c(cnn2C2CCOCC2)c(=O)[nH]1,,-4%
COc1cc(C(O)C2COC(c3ccc(OC4OC(CO)C(O)C(O)C4O)c(OC)c3)C2CO)ccc1O (centres undefined),,-20.2% [at 34.4 µM]
